Not all results are given here.
aSyn UTR act: Activators via SNCA 5'UTR binding, MLPCN | activity score, % (tested at 7.5 µM), hits read low | 300,000 compounds, 7.1% hits | AID 1814 | alpha-synuclein 5'UTR reporter, activators screen; in the data active = activity score below about -60%
The depositor's hits bear a star.

SMILES | aSyn UTR act
N/C(=N\OC(=O)c1ccc(Br)o1)c1cccnc1 | -142.8*
CC(C)c1ccc(NC(=O)[C@@H]2CCC(=O)N2C2OC(=O)c3ccccc32)cc1 (stereo partly specified) | -79.3*
CCc1cccc2c(C(=O)COC(=O)c3ccc(O)cc3)c[nH]c12 | -108.9*
CCc1ccc(C(=O)N/N=C(\C)c2ccncc2)s1 | -93.2*
COc1ccc(N2Cc3ccc(OC)c(OC)c3C2=O)cc1 | -223.7*
Cc1ccccc1C(=O)N/N=C/c1ccc([N+](=O)[O-])s1 | 93.4
Cc1cccc(Nc2nnc(SCC3CCCCO3)s2)c1 (stereo unspecified) | -183.8*
COC(=O)c1ccc(N=NNc2ccc(C(=O)OC)cc2)cc1 | -86.4*
c1ccc2c(c1)NC1(CCCCC1)n1c-2nc2ccccc21 | -125.9*
COc1ccc2c(c1)OC/C(=C/c1cccs1)C2=O | -151.3*
COc1cc2ccccc2cc1C(=O)Nc1ccc(O)cc1 | -137.8*
CN(C(=O)c1ccc(OC2CCN(CCc3ccccc3)CC2)cc1)C1CCCCC1 | -124.9*
O=C(/C=C/c1ccc2c(c1)OCCCO2)c1ccc2ccccc2c1O | -157.8*
CCN(CC)Cc1c(NC(=O)c2ccccc2)sc(C)c1C | -87.5*
N/C(=N\OC(=O)c1ccco1)c1ccccn1 | -118.8*
CC1CN(C(=O)/C=C/c2ccc([N+](=O)[O-])s2)CC(C)O1 (stereo unspecified) | -82.2*
Cc1ccc(/C(N)=N/OC(=O)CSc2ccccc2)cc1 | -185.3*
CCc1ccc(NC(=O)c2sccc2-n2cccc2)cc1 | -64.1*
c1ccc(CCn2cnc3ccccc32)cc1 | -90.5*
COc1ccc(CCNC(=O)C(=O)NCc2ccccc2)cc1OC | -81.9*
Cc1ccc(C)c(NC(=S)NNC(=O)c2sccc2C)c1 | -69.0*
Cc1ccc(Cn2cc(-c3ccccc3)nn2)cc1 | -123.6*
O=C(Nc1ccc(Cl)cn1)c1cccc(F)c1 | -204.1*
CCC(=O)Nc1ccc(OCc2nc3ccccc3s2)cc1 | -124.7*
O=C1NC(c2ccccn2)Nc2sc3c(c21)CCC3 (stereo unspecified) | -123.6*
SMILES | aSyn UTR act
O=C(Nc1nc2cc3c(cc2s1)OCO3)C1CC1 | -160.6*
COc1cc(OC)cc(C(=O)Nc2nc3ccccc3[nH]2)c1 | -188.8*
Cc1ccc(-c2cc(C(=O)N3CCOCC3)no2)cc1 | 66.9
Nc1nc(NC(=O)c2ccco2)nn1-c1ccccc1 | -65.7*
Fc1ccc(Nc2ccnc(Nc3ccc(F)cc3)n2)cc1 | -93.5*
COc1ccccc1-c1nnc(SCC(=O)N2CCOCC2)o1 | -85.3*
O=C(CSc1ccc(-c2nc3ccccc3[nH]2)cn1)Nc1ccc2c(c1)OCCO2 | -234.7*
COc1ccc(NC(=O)Nc2nnc(-c3ccco3)s2)cc1 | -108.3*
Cc1c(Cl)c([N+](=O)[O-])nn1CCCC(=O)NCCc1ccccc1 | -63.8*
CC(C)COc1ccc(C(=O)Nc2ncn[nH]2)cc1 | -66.3*
COC(=O)c1ccc(N=NN2CCOCC2)cc1 | -146.8*
Cc1ccc(-c2csc(NC(=O)c3ccc(-c4ccccc4)cc3)n2)o1 | -122.1*
CC(=O)c1cccc(Nc2nc(-c3cccnc3)cs2)c1 | -229.8*
Cn1cccc1C1NC(=O)c2c(sc3c2CCC(C(C)(C)C)C3)N1 (stereo unspecified) | -97.1*
Cc1oc(-c2ccc3c(c2)OCCO3)cc1C(=O)O | -135.1*
c1csc(-c2csc(-c3cccs3)n2)c1 | -103.6*
Cc1scc(C(=O)N/N=C/c2ccsc2)c1C | -161.7*
Cc1c(C(=O)O)cnc2cc(-c3ccc(Cl)cc3)nn12 | -70.7*
Cc1nnc(SCC(=O)c2cc(C)n(-c3ccc4c(c3)OCO4)c2C)s1 | -151.4*
O=C1OCCC1Sc1nnc(-c2ccc3c(c2)OCO3)o1 (stereo unspecified) | 54.8
COc1ccc2nc(NC(=O)c3ccc(F)cc3)sc2c1 | -155.6*
CCC(=O)N1CCc2nc(-c3ccccc3)sc2C1 | -179.2*
O=C1c2ccccc2C(=O)N1CCc1ccccc1 | -70.5*
Cc1nc(-c2noc(-c3ccccc3Cl)n2)c(C(F)(F)F)o1 | -142.4*
CCS(=O)(=O)c1ccc2oc(Nc3ccc(C(C)C)cc3)nc2c1 | -94.8*
SMILES | aSyn UTR act
C/C(=N\NC(=O)OC(C)(C)C)c1ccccc1Br | -84.4*
COc1cccc(C(=O)Oc2c(CN3CCOCC3)cc(Cl)c3cccnc23)c1 | 88.7
O=C1CC(c2ccco2)CC2=C1C1c3ccccc3C(=O)N1c1ccccc1N2 (stereo unspecified) | -113.6*
Cc1cc(C)n(-c2nc3ccccc3c(=O)n2OCC(=O)OCc2ccccc2)n1 | 62.0
COc1ccccc1CCNC(=O)c1ccoc1C | -71.5*
COc1ccccc1N(CC(=O)N/N=C/c1c(O)ccc2ccccc12)S(C)(=O)=O | 49.3
COc1ccc(C(=O)Nc2ccc(NC(=O)C3CC3)nc2)cc1 | -86.9*
COc1ccc2c(c1)C1=NN(/C(C)=C/C(C)=O)C(c3ccc(F)cc3)C1CC2 (stereo unspecified) | -78.1*
Cc1ccsc1C(=O)OCC(=O)Nc1sccc1C(N)=O | -130.4*
Cc1ccccc1-c1nc(-c2ccccn2)no1 | 95.0
O=C1c2ccccc2C(=O)N1CCSc1ccccc1 | -190.6*
C=CCNC(=O)c1ccc2nc(Cc3ccc(OC)cc3)oc2c1 | -139.4*
CCOc1ccc(NC(=O)Nc2ccc3nccnc3c2)cc1 | -95.8*
COc1ccccc1-c1cc(C(=O)Nc2ccccc2SC)no1 | -95.5*
CC1CCN(C(=O)CSCc2ccc(Cl)cc2)CC1 | -95.5*
Oc1csc(Cc2nc(-c3ccccc3F)cs2)n1 | -169.0*
Cc1cccc(C(=O)Nc2nc3ccc(S(C)(=O)=O)cc3s2)c1 | -281.4*
Cc1ccc(C(=O)NC(C)C2CC3CCC2C3)c(C)c1 (stereo unspecified) | -101.8*
O=C(NCC1OCCc2ccccc21)c1ccc(NC(=O)c2ccc(Cl)cc2)cc1 (stereo unspecified) | 79.4
O=C(Nc1ccc(N=Nc2ccccc2)cc1)c1ccccc1Cl | -170.1*
COc1ccc(CC(=O)Nc2ccccc2C(=O)NCCc2ccccc2)cc1 | -101.0*
CCOC(=O)Nc1sc2c(c1C#N)CCC(C)C2 (stereo unspecified) | -160.6*
Cc1sc(N/N=C/c2cccs2)nc1-c1ccccc1 | -211.3*
CCc1ccccc1NC(=O)Nc1ccc2c(c1)OCO2 | -78.6*
CC(C)(C)C(=O)Nc1ccc(N=Nc2ccccc2)cc1 | 79.4
SMILES | aSyn UTR act
Cc1ccc2c(c1)COc1c3ccc(C(=O)N4CCOCC4)cc3nn1-2 | -112.7*
c1ccc(-c2noc(CC3CCCCC3)n2)nc1 | -68.9*
COc1ccccc1C(=O)Nc1ccc2c(c1)CN(C(=O)CSC)CC2 | -109.4*
CCOc1ccc(/C=N/N(C)c2ccccc2)cc1OC | -249.7*
Cc1ccc(-c2nc(Nc3cccc(C)c3)sc2CC(=O)O)cc1 | -143.3*
O=C(N/N=C/c1ccc([N+](=O)[O-])s1)c1ccncc1 | -63.7*
CCc1ccc(-c2cc(-c3n[nH]c(=S)n3CC)c3ccccc3n2)cc1 | -68.5*
COc1ccc(NC(=O)Nc2nnc(-c3ccccc3F)s2)cc1 | -134.3*
Nc1[nH]nc2c1NN(c1ccc(Cl)cc1Cl)N2 | -139.6*
Cc1ccc(OCc2ccc(C(=O)O)o2)cc1C | -188.3*
CCCC/C(=N\NC(=O)c1ccc(Br)o1)c1ccccc1 | -68.9*
Cc1cc(Cl)ccc1OCc1cn2cccnc2n1 | -123.6*
COc1ccccc1-c1nnc(SCC(=O)Nc2ccc(Cl)cc2Cl)o1 | -83.1*
